Rows were chosen to be rich in hits. Some 31% of all compounds tested hit in one or more screens of this group.
CYP2C19 activ – cytochrome P450 2C19 (human) activation | recombinant CYP2C19, luciferin-H EGE luminescence; active compounds read high; 0 = fully inhibited enzyme, 1 = untreated enzyme | activation factor at 5 µM | 96,000 tested, under 10 active | AID 1025;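 active = activation factor of at least 2 at 5 µM in the primary screen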
PLAP act – activators of human placental alkaline phosphatase; actives 1.2% (n = 96,000); activation fold at 20 µM; P05187; purified PLAP enzyme, luminescent substrate read-out; active compounds read high; in the data active = activation fold above about 2
CYP2C9 activ – CYP2C9 (human) activation. P11712. recombinant CYP2C9, luciferin-H conversion, luminescence; active compounds read high; factor 1 = untreated enzyme, 0 = blocked. activation factor at 5 µM. actives 1.4% (n = 96,000). AID 1024;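 active = activation factor of 2 or more for CYP2C9 at a 5 µM dose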
Target sequence (P11712 whole entry, looked up): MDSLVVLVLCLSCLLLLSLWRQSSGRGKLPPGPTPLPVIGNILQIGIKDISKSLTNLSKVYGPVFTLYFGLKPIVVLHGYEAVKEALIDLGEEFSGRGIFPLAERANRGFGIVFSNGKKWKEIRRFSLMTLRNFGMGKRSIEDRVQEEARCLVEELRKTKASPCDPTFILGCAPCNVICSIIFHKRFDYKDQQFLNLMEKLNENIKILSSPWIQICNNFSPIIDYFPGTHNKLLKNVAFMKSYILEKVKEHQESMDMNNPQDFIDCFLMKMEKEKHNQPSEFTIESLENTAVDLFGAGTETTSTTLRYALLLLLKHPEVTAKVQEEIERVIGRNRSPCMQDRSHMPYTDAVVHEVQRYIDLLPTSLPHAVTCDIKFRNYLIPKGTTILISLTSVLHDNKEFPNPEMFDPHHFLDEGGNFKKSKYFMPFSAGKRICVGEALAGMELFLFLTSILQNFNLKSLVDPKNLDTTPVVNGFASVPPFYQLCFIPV
CYP2C19 inhib – blocks human cytochrome P450 2C19; P33261; CYP2C19 Supersomes, luciferin-H EGE luminescence, 30 min; inhibition, % at 5 µM; actives 21% (n = 96,000);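 active = CYP2C19 inhibition above a set limit at 5 µM in the primary screen, cut at about 50% in these data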
CYP2C9 inh – blocks human cytochrome P450 2C9 | CYP2C9 Supersomes, luciferin-H conversion, luminescence | actives 20% (n = 96,000) | inhibition, % at 5 µM | AID 777 | P11712;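 active = blocking of liver enzyme CYP2C9 beyond about 50% at 5 µM, limit read from the data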
A number is an active result; 0 = inactive.

SMILES	CYP2C19 activ	PLAP act	CYP2C9 activ	CYP2C19 inhib	CYP2C9 inh
CC(C)(C)NC(NC(=O)Cc1ccccc1)C(Cl)(Cl)Cl (stereo not drawn)	0	0	0	70	0
CC(C)CNC(=O)c1cc(-c2ccc(Cl)c(Cl)c2)on1	0	0	0	0	0
CCOC(=O)N1CCN(Cc2c(F)cccc2Cl)CC1	0	0	0	0	0
CN(C)CCNC(=S)Nc1ccc(Cl)cc1	0	0	0	0	0
Cc1c(C(=O)NCc2ccc3c(c2)OCO3)sc2nc(-c3ccc(F)cc3)cn12	0	0	0	0	0
Cc1c(NC(=O)COC(=O)C(c2ccc(Cl)cc2)C(C)C)c(=O)n(-c2ccccc2)n1C (stereo not drawn)	0	0	0	0	58
COc1ccc(Oc2nc(C)cc(C)c2S(=O)(=O)c2ccc(C)cc2)cc1	0	0	0	0	0
CCOc1ccc(NC(=O)C2CC(=O)N(c3cc(C)cc(C)c3)C2)cc1 (stereo not drawn)	0	0	0	0	0
O=C(CSc1ncn[nH]1)Nc1nc(-c2ccccc2)cs1	0	2.8	0	63.9	0
Cc1ccc(NC(=O)CSc2nnc(-c3cnccn3)n2-c2ccccc2)cc1	0	0	0	0	0
COC(=O)Cc1cc(=O)n2[nH]c(C(F)(F)F)nc2n1	0	0	0	0	0
CC(Oc1ccc(Cl)cc1Cl)C(=O)NCCN1CCOCC1 (stereo not drawn)	0	0	0	0	0
O=C(Cn1nc(-c2ccccc2)c2ccccc2c1=O)Nc1ccccn1	0	0	0	0	0
COc1ccc(-c2nc(CSCC(=O)NCc3ccc4c(c3)OCO4)c(C)o2)cc1	0	0	0	95	89
Cn1c(CCCNC(=O)c2cccs2)nc2ccccc21	0	0	0	0	0
COc1ccc(-n2c(C)c3c(OC)cccc(=O)c3c2C)cc1	0	0	0	81.3	58.2
O=C(c1ccccc1)c1nc2ccccc2n(CCCn2c(=O)c(C(=O)c3ccccc3)nc3ccccc32)c1=O	0	0	0	73.7	96.8
COC(=O)CNC(=O)CN1c2cccc3cccc(c23)S1(=O)=O	0	0	2.1	0	0
COc1ccccc1-n1c(SCC(=O)O)nnc1-c1ccc(S(=O)(=O)N2CCCCC2)cc1	0	0	0	0	0
CCOC(=O)n1c(=O)oc2cc(S(=O)(=O)N3CCOCC3)ccc21	0	0	0	0	0
CCOC(=O)N1CCC(N2CC34C=CC(O3)C(C(=O)Nc3ccc(F)cc3)C4C2=O)CC1 (stereo not drawn)	0	0	0	0	0
CCCCCOC(=O)c1ccc(NC(=O)c2ccco2)cc1	0	0	0	79.5	93.6
O=c1[nH]c2ccccc2n2c(-c3ccncc3)nnc12	0	0	0	0	0
CCOc1ccc2nc(NC(=O)C(NS(=O)(=O)c3cccs3)C(C)C)sc2c1 (stereo not drawn)	0	0	0	0	0
COc1cccc(/C=N\NC(=O)c2cc(OCC(F)(F)F)ccc2OCC(F)(F)F)c1	0	0	0	0	0
SMILES	CYP2C19 activ	PLAP act	CYP2C9 activ	CYP2C19 inhib	CYP2C9 inh
Cc1ccc(-c2nc3ccccc3s2)cc1S(=O)(=O)N1CCCC1	0	0	0	69	93
Cc1snc(S(=O)(=O)Cc2c(Cl)cccc2Cl)c1C#N	0	0	0	67	0
COc1ccc(CC(=O)OCC(=O)NC(=O)NC23CC4CC(CC(C4)C2)C3)cc1	0	0	0	0	66
Cc1noc(C)c1COc1ccc(C(=O)OC(C)C(=O)Nc2ccc(N3CCOCC3)cc2)cc1 (stereo not drawn)	0	0	0	0	0
O=C(NCC(=O)N(Cc1ccco1)C(C(=O)NC1CCCCC1)c1cccnc1)c1cccs1 (stereo not drawn)	0	0	0	57	0
CCn1cc(S(=O)(=O)CC(=O)Nc2ccc(OC)cc2)c2ccccc21	0	0	0	56	0
Cn1c(Cc2ccc3c(c2)OCO3)nnc1SCC(=O)N1CCc2ccccc2C1	0	0	0	0	0
CCCCOC(=O)c1[nH]c2c(c1C)C(=O)CC(c1cc(OC)c(OC)c(OC)c1)C2 (stereo not drawn)	0	0	0	0	63.4
Cc1ccccc1C(=O)Nc1ccc2c(c1)OCO2	0	0	0	84.0	0
Cc1ccc(NC(=O)CN2CCN(c3ccccn3)CC2)c(Cl)c1	0	0	0	55	86
CCn1c(SCC(=O)c2ccc(O)c(O)c2)nnc1-c1ccccc1OC	0	0	0	67.3	0
CC(=O)Nc1cccc(N2C(=O)CC(Cc3ccccc3)C2=O)c1 (stereo not drawn)	0	0	0	0	0
Cc1nc(S(=O)(=O)N(C)c2ccccc2)c(C#N)c(C)c1Cl	0	0	0	0	0
NC(=O)c1ccc(C(F)(F)F)n(Cc2ccccc2Cl)c1=O	0	0	0	68.7	0
CC(C)CCN1CCNC(=O)C1CC(=O)Nc1ccc(F)cc1 (stereo not drawn)	0	0	0	0	0
CCOc1ccc(N(CC(=O)Nc2ccccc2C)S(=O)(=O)c2c(C)noc2C)cc1	0	0	0	87	0
O=C(c1ccco1)N1CCN(c2ncnc3c2[nH]c2ccc(Br)cc23)CC1	0	0	0	96	90
Cn1c(CCNC(=O)c2ccccc2F)nnc1SCc1nc2ccccc2c(=O)[nH]1	0	0	0	0	63.9
COc1ccc(CN(CCC#N)C(=S)NC(=O)c2ccccc2)cc1	0	0	0	0	92
Cc1ccc2cc(C#N)c(NCc3ccco3)nc2c1	0	0	0	0	0
Cc1ccc(C)c(N2CCN(C(=O)Cn3c(=O)[nH]c4ccsc4c3=O)CC2)c1	0	0	0	0	52.8
CCOC(=O)N1CCN(Cc2c(F)cccc2F)CC1	0	0	0	76	0
CC(C)C(=O)Nc1ccc(NC(=O)c2cccc(F)c2)cn1	0	0	0	0	0
COc1ccc(NC(=O)CN(C2CCCCC2)S(C)(=O)=O)cc1OC	0	0	0	50	0
COc1cccc(NC(=O)N(Cc2ccco2)C(C)c2cccs2)c1 (stereo not drawn)	0	0	0	0	0
SMILES	CYP2C19 activ	PLAP act	CYP2C9 activ	CYP2C19 inhib	CYP2C9 inh
O=C(NCCCN1CCCC1=O)c1cccnc1	0	0	0	0	0
OC(CNc1nc2ccccc2s1)c1ccccc1 (stereo not drawn)	0	0	0	95	70
Cc1ccc(NC(=O)CS(=O)CC(=O)NCC2OCCc3ccccc32)c(C)c1 (stereo not drawn)	0	0	0	0	0
O=C1CC(N2CCN(C/C=C/c3ccccc3)CC2)C(=O)N1CCc1ccccc1 (stereo not drawn)	0	0	0	0	0
CCOC(=O)N1CCN(S(=O)(=O)c2c(C)nn(C)c2C)CC1	0	0	0	0	0
CCOC(=O)CCn1c(CC(=O)OCC)nc2ccccc21	0	0	0	0	0
N#Cc1c2c(c(N3CCN(c4ccccn4)CC3)n3c1nc1ccccc13)CCC2	0	0	0	58.8	54.0
COc1ccc(C(CNC(=O)c2cc(=O)[nH]c3ccccc23)N2CCCC2)cc1 (stereo not drawn)	0	0	0	0	0
COc1ccc(NC(=O)C(NC(=O)c2ccccc2)C(C)C)cc1 (stereo not drawn)	0	0	0	0	0
COc1ccc(S(=O)(=O)N(C)CC(=O)NCCC2=CCCCC2)cc1OC	0	0	0	82	0
CC(C)=CC(=O)N1CCCc2ccccc21	0	0	0	0	0
Cc1onc(-c2ccccc2Cl)c1C(=O)Nc1cccnc1	0	0	0	0	0
